# Measurements from PubChem BioAssay (NCI).
# Compounds without any hit were thinned out: in the full panel of roughly 83,000, 20% have a hit.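 Results are percent growth after 48 hours of single-concentration exposure. 100 means growth as in untreated cells, lower positive values show inhibition; negative values down to -100 show cell death.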 Values without a mark were called inactive. The source made the active and inactive calls. How the source made its calls: active means growth percent below 10; inactive means the rest.
# Experiments:
# Test in all cases: NCI-60 one-dose screen, 48 h (100 = growth as untreated, 0 = no growth, -100 = all killed)
# Conditions in all cases: 10 µM unless noted
# NCI-H23 lung = tested on: NCI-H23 lung
# NCI-H226 lung = tested on: NCI-H226 lung
# NCI-H322M lung = tested on: NCI-H322M lung
# HOP-62 NSCLC = tested on: HOP-62 NSCLC
# NCI-H460 lung = tested on: NCI-H460 lung
# HOP-92 NSCLC = tested on: HOP-92 NSCLC
# NCI-H522 lung = tested on: NCI-H522 lung
# A549/ATCC NSCLC = tested on: A549/ATCC NSCLC
# 786-0 renal = tested on: 786-0 renal
# COLO 205 colon = tested on: COLO 205 colon
# DU-145 prostate = tested on: DU-145 prostate
# K-562 leukemia = tested on: K-562 leukemia
# MALME-3M melanoma = tested on: MALME-3M melanoma
# MDA-MB-231 breast = tested on: MDA-MB-231 breast
# RXF 393 renal = tested on: RXF 393 renal
# SF-268 CNS = tested on: SF-268 CNS
# SF-295 CNS = tested on: SF-295 CNS
# SF-539 CNS = tested on: SF-539 CNS
# UACC-257 melanoma = tested on: UACC-257 melanoma
# M14 melanoma = tested on: M14 melanoma
SMILES,growth (NCI-H23 lung),growth (NCI-H226 lung),growth (NCI-H322M lung),growth (HOP-62 NSCLC),growth (NCI-H460 lung),growth (HOP-92 NSCLC),growth (NCI-H522 lung),growth (A549/ATCC NSCLC),growth (786-0 renal),growth (COLO 205 colon),growth (DU-145 prostate),growth (K-562 leukemia),growth (MALME-3M melanoma),growth (MDA-MB-231 breast),growth (RXF 393 renal),growth (SF-268 CNS),growth (SF-295 CNS),growth (SF-539 CNS),growth (UACC-257 melanoma),growth (M14 melanoma)
O=C(NN1C(=O)/C(=C/C=C/c2ccc([N+](=O)[O-])o2)SC1=S)c1ccc([N+](=O)[O-])cc1,-88.4% (active),-83.3% (active),-100% (active),-100% (active),-48.9% (active),-84.2% (active),-88.7% (active),-93% (active),-80.1% (active),-94.1% (active),-100% (active),4.2% (active),-91.3% (active),-99.7% (active),-88.6% (active),-82.3% (active),-97.5% (active),-100% (active),-82.2% (active),-82.5% (active)
N#Cc1cc(-c2ccnc(Nc3ccc(N4CCN(C5COC5)CC4)cc3)n2)ccc1N1CCCC1,82.9%,71%,63.9%,64.3%,49.9%,52.5%,65.6%,67.3%,16.9%,86.1%,51%,42.5%,104%,65%,9.2% (active),50.2%,85.6%,46.5%,74.4%,71.9%
CN(C)c1nc(NCCNS(=O)(=O)c2ccc(C3=Nc4c(N)nc(N)nc4NC(c4ccc(C(F)(F)F)cc4)C3)cc2)nc(N2CCOCC2)n1 (stereo not given),74%,54.1%,84.2%,51.8%,35.6%,-17% (active),35%,40.2%,20.2%,-14.2% (active),61.8%,9.12% (active),60.3%,38.5%,16.6%,38.6%,45.5%,34.3%,52.9%,28%
O=C(Nc1ccc(Cl)c(C(F)(F)F)c1)N1CCN(c2cc(-c3cn(-c4ccccc4)nc3-c3cccc(O)c3)ccn2)CC1,-27.3% (active),-16.2% (active),14.8%,14.5%,7.84% (active),-2.61% (active),-17.3% (active),14.7%,8.51% (active),-2.61% (active),22.5%,14.8%,-31.4% (active),-48.6% (active),-35.4% (active),2.35% (active),-37.2% (active),7.9% (active),-16.6% (active),-19.3% (active)
COc1ccc(-c2nc3ccc(-c4nnc(SCC(=O)Nc5ccc(/C(C)=N\O)cc5)o4)cc3[nH]2)cc1,42.6%,77.5%,46.5%,77%,59.1%,104%,40.1%,74.2%,-62.1% (active),107%,71.7%,32.4%,-20.5% (active),56%,-45.2% (active),49.4%,97.7%,-53.4% (active),50.4%,28.5%
COc1ccc2c(c1)N=c1c-2cc2c(O)[nH]c(=S)n2c1=O,43.1%,46.1%,78.1%,36.6%,83.1%,71.3%,-9.92% (active),65.8%,35.3%,30.7%,50.8%,19.7%,54.8%,42.1%,11.4%,84.4%,26.1%,-7.78% (active),53.4%,40%
O=C(CSc1nnc(-c2ccc(-c3nc4ccccc4[nH]3)cc2)o1)Nc1ccccc1,63.1%,76.1%,84.4%,63.2%,12%,54.1%,78%,51.8%,22%,118%,4.85% (active),33.1%,93.3%,-14.5% (active),-1.42% (active),45.7%,94.2%,46.7%,103%,60.3%
COc1ccc2nc(NC(=O)c3ccc(N(C)C)cc3)sc2c1,66.2%,56.9%,64.7%,92%,65.9%,112%,67.7%,54.9%,85%,89.5%,83.4%,60.2%,72.7%,92.7%,110%,90.2%,59%,90%,80.6%,87.4%
